Measured values as given in the supplement of paper PMC3334620.
In all, about 33,000 sequences were measured (“E-score (-0.5 to 0.5)”: median about -0.012, highest 2% from about 0.29 on). The entries come from a sample that favours the highest values as a whole.

target: T1, Ybr033w (UniProt P38073); test: PBM E-score (8-mer binding enrichment) (E-score (-0.5 to 0.5)); higher = stronger / more preferred TF binding; conditions: protein concentration: 200 nM; construct: GST-full length
T1 sequence: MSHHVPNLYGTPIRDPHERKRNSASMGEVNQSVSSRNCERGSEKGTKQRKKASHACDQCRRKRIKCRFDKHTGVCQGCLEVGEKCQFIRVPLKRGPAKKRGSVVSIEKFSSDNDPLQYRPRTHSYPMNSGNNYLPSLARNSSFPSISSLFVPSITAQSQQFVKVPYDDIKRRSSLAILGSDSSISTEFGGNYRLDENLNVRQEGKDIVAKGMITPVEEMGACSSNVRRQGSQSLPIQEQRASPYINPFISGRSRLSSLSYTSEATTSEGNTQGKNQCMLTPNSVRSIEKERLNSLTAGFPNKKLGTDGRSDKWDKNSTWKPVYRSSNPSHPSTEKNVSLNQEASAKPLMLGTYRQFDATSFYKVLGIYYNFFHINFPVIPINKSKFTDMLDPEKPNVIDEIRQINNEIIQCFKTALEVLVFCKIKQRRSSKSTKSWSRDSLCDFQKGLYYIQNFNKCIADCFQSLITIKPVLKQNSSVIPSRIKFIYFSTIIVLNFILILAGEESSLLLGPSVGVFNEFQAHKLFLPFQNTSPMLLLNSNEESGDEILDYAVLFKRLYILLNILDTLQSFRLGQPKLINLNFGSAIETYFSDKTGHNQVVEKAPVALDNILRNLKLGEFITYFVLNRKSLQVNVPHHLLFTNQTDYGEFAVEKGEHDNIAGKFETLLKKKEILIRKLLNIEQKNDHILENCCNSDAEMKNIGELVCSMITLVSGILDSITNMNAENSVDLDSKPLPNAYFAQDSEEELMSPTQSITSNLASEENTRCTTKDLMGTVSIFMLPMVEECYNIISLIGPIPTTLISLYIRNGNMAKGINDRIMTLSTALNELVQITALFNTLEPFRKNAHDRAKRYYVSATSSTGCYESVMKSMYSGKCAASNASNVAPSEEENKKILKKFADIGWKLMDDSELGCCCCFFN
Experimental: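 Universal 'all 10-mer' protein binding microarrays (Agilent AMADID 015681) probed with GST-tagged S. cerevisiae TFs (full-length or DBD) made by in vitro transcription/translation (PURExpress), about 100-200 nM. Bound TF was detected with fluorescent anti-GST. Each ungapped 8-mer (which stands for itself and its reverse complement) is scored by the PBM enrichment score (E-score), a modified Wilcoxon-Mann-Whitney statistic from -0.5 to +0.5, computed with the Universal PBM Analysis Suite. Scale: above 0.35 generally sequence-specific binding.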

Row | Sequence | PBM E-score
1 | AGGGTGAT | -0.055
2 | TTGGGAAA | 0.294
3 | ACTTCCGA | -0.0181
4 | AAATCCGA | 0.12
5 | CTCAAGTA | 0.0799
6 | GTGATCAC | -0.181
7 | AACCTCGG | 0.0447
8 | GGAACGAA | 0.104
9 | ATATTAAT | 0.314
10 | CCAATTTA | 0.203
11 | CATTAAAC | 0.13
12 | GATTGTTA | 0.0997
13 | CATAATAA | 0.131
14 | CCACGAGG | -0.0481
15 | GATAATAA | 0.194
16 | ATCCATGC | 0.0934
17 | ATTTGGCC | -0.0178
18 | AAAAACCG | 0.134
19 | ACCTCGGA | 0.0486
20 | CCCACAAA | 0.0286
21 | GAATTCAA | 0.177
22 | ATAATAAG | 0.18
23 | ATCCACAC | -0.00864
24 | GGATCAAA | 0.367
25 | CTTGAAAA | 0.207

Row | Sequence | PBM E-score
26 | GCAGTCCA | -0.029
27 | ATCTACTA | 0.324
28 | GCTGAGGA | -0.194
29 | GGAATATA | 0.291
30 | ATTAAGTA | 0.365
31 | CTAATCTC | -0.0112
32 | AAAGCTAG | 0.103
33 | ATCTTCCG | 0.438
34 | TTATTAAA | 0.283
35 | CCGAAGGC | -0.11
36 | ATCTTCTC | 0.0573
37 | TATCCGCA | 0.306
38 | TAATACTA | 0.362
39 | ATCCCAAC | 0.079
40 | ATATCCAT | 0.196
41 | AAAAAAGC | 0.171
42 | CTCTATCA | -0.0434
43 | AAATGATG | 0.248
44 | GTTAAATA | 0.278
45 | TAGAATAA | 0.205
46 | AAAAGTTA | 0.288
47 | AAATTGAT | 0.336
48 | AACCTTGT | -0.194
49 | ATTAAACG | 0.27
50 | CCTGAGCA | -0.075

Row | Sequence | PBM E-score
51 | ACAGTCGC | -0.136
52 | GCAAATTA | 0.106
53 | ACGCGCGC | -0.0247
54 | ATACCATG | -0.0754
55 | CGGTGCGC | -0.156
56 | AATGTAAT | 0.272
57 | CATTACAA | 0.19
58 | CTGGAAGA | 0.189
59 | TAGATCTA | 0.19
60 | CAAGAGGC | -0.144
61 | ATGTGCTA | 0.208
62 | ATTTATTC | 0.361
63 | CAGATTAA | 0.291
64 | AATTAAAC | 0.377
65 | AAATAAGC | 0.0677
66 | AACAAACT | 0.341
67 | TGAAAAAA | 0.246
68 | CAAAGACA | 0.0541
69 | CTTGATCC | 0.0221
70 | CATTGTAC | 0.0182
71 | AGGAACAC | 0.193
72 | AAAATTTA | 0.269
73 | ATTACAGG | 0.326
74 | CATTACGA | 0.0351
75 | CTACAAAC | 0.152

Row | Sequence | PBM E-score
76 | TGACTAAA | 0.0305
77 | TATCAATA | 0.257
78 | CAGTATCA | -0.0137
79 | AGAAATTG | 0.281
80 | CAAAAAAA | 0.293
81 | GTAATCCA | 0.0788
82 | CAATACTC | 0.193
83 | ATAGCTGG | -0.0109
84 | CTATGCGA | -0.0724
85 | GGCCAATA | -0.0498
86 | AATCCATC | 0.14
87 | CTTAATGA | -0.0192
88 | CGGGGCGA | -0.145
89 | AAGTTAAT | 0.315
90 | GATTTTCA | 0.205
91 | ACTTACCC | 0.114
92 | CCTTAGCG | -0.178
93 | AACAAATA | 0.285
94 | CGAATATA | 0.156
95 | AGTAGATA | 0.311
96 | AATAAATC | 0.263
97 | TTGTTAAA | 0.0557
98 | TACAGATA | 0.291
99 | GATTTCCC | 0.0546
100 | GTATAATA | 0.207

Row | Sequence | PBM E-score
101 | AAACATCC | 0.192
102 | AATTATTA | 0.359
103 | CATTTTAA | 0.16
104 | GGTTGCAC | -0.131
105 | ATTAAATC | 0.213
106 | CCACTTCA | -0.0798
107 | AAATATAC | 0.312
108 | CATTTTAG | 0.234
109 | AATTCCGC | 0.172
110 | GATAGGAC | -0.188
111 | GATATTTA | 0.338
112 | ACGAAGAC | -0.177
113 | ACATGTTG | 0.244
114 | AGTATAAA | 0.266
115 | AATTTTCC | 0.468
116 | ACTTTATG | 0.132
117 | AGCCAGGG | -0.362
118 | GCAAAATA | 0.287
119 | GTTAACAA | 0.0731
120 | CGTGGGCC | -0.155
121 | CGATTAAA | 0.174
122 | TGATTAAA | 0.27
123 | ACAATTAG | 0.0047
124 | AGCAATAG | 0.0737
125 | TCCCCTCA | -0.098

Row | Sequence | PBM E-score
126 | AGGAAGAA | 0.36
127 | GTCCTTGA | -0.0584
128 | CAGAGTGC | -0.126
129 | ATTGAATC | 0.0535
130 | AAGGAACA | 0.283
131 | ATTAACTC | 0.291
132 | CTTAACAC | 0.112
133 | CAAGTCTC | -0.0267
134 | AAAAGTAA | 0.314
135 | AATATTAT | 0.335
136 | ATTCGAAA | 0.12
137 | CTTTGGTC | 0.0811
138 | AATGCATA | 0.126
139 | ACCTGAAC | -0.219
140 | AGCAGAGC | -0.0843
141 | ATAATCCC | 0.189
142 | ATAAATAA | 0.38
143 | AAATAACT | 0.294
144 | GATAAATA | 0.4
145 | GATTAAGA | 0.213
146 | GATCAAAA | 0.296
147 | CTCACTTA | 0.0375
148 | ATATTTGC | 0.222
149 | ACCATCTC | -0.0025
150 | GGCCATTA | 0.0667

Row | Sequence | PBM E-score
151 | AAAGATAG | -0.0366
152 | CTTATATC | 0.146
153 | ATTAGATA | 0.222
154 | ATTACAGA | 0.141
155 | AATCTTCC | 0.411
156 | AATAATAG | 0.202
157 | GAATTCTA | 0.176
158 | ACGGGTAT | 0.0865
159 | AGTGTTGC | 0.0949
160 | GAAGTGAA | 0.155
161 | AATTGACC | 0.0241
162 | AAAGATAA | 0.299
163 | CTATTCCC | -0.043
164 | CAATTATC | 0.365
165 | ATTATCCG | 0.469
166 | ATGTGTTA | 0.163
167 | CATATCAG | 0.0658
168 | CATTAATC | 0.252
169 | GATACCAC | 0.066
170 | CAATGAGG | -0.14
171 | CCAGGAAC | -0.103
172 | ACCTGGGC | -0.362
173 | AAATTTGG | 0.0261
174 | CTTGAATA | 0.155
